# Among all 48,000 compounds or so, about 13,000 (27%) showed an effect of 50% or more. This is one part of the list.
# Test system: Wolbachia pipientis
# Assay: Anti-Wolbachia Cell-Based Screen
# Type: functional
# Parameters: scale not given: in the data most compounds retested in dose-response had high values
# Details: 5 µM
row,Compound,Percent Effect
1,O=C1CC2(CCN(C(=O)c3ccc4c(c3)CCCO4)C2)C(=O)N1 (configuration not stated),-2.87%
2,COCCN1CCCC2(CCN(c3ncnc(C)c3C)C2)C1=O (configuration not stated),-47.68%
3,CCCN1Cc2ccccc2NC(=O)C12CCNC2 (configuration not stated),105.5%
4,CCc1noc(CN(C)Cc2ccc(N3CCCCC3)cc2)n1,6.491%
5,CC(=O)N[C@@H]1CN(c2nc(CO)cs2)C[C@H]1c1ccc(C)o1,5.445%
6,CN1C[C@@H](n2cnc(-c3ccccc3)c2-c2ncc[nH]2)C[C@H]1C(=O)O,-3.61%
7,Cc1cc(C)cc(Nc2nc(C)cc(=O)n2CC(=O)NC(C)C)c1,102.2%
8,CC(C)Cn1cncc1CNC1CCSC1 (configuration not stated),0.928%
9,CCC(CC)CN1CCCn2nc(CNC(=O)COC)cc2C1,4.127%
10,CC(C)NC(=O)N1CCC(c2nnc3ccc(C(=O)N(C)C)cn23)C1 (configuration not stated),2.89%
11,COc1c(NS(=O)(=O)c2ccc(F)c(C)c2)c(C)nn1C,6.685%
12,CCOC(=O)C1CCN(C(=O)CN2CCCC2c2cc(C)no2)CC1 (configuration not stated),-7.861%
13,CNC(=O)[C@@]12CCO[C@@H]1CCN(Cc1scnc1C)C2.O=C(O)C(F)(F)F,-1.55%
14,CCN1C(=O)CC[C@]12CC[C@@H](NC(=O)NCc1cccnc1)CC2.O=C(O)C(F)(F)F,126.1%
15,COc1ccccc1[C@@H]1CN(C(=O)c2csc(C)n2)C[C@H]1C(=O)O,-8.955%
16,CCCN1CCCn2nc(CNS(=O)(=O)c3cccc(C#N)c3)cc2C1,3.103%
17,O=C(NC1CCN(CC2CC2)C1)c1ccc(N2CCC(O)CC2)cc1 (configuration not stated),-2.601%
18,Cc1cccc(CNC(=O)Nc2ccc3c(c2)CCCC(=O)N3)c1,-8.181%
19,O=C(NC[C@]1(O)CCN(Cc2ccsc2)C[C@H]1O)c1c[nH]cn1,99.16%
20,Cc1cc(Cc2cccc(C(F)(F)F)c2)cc(C2CCCNC2)n1 (configuration not stated),97.1%
21,NCc1cc(NCC(c2ccccn2)N2CCOCC2)ncn1 (configuration not stated),-3.716%
22,N#Cc1cccc(C(=O)N2CC(c3nc(-c4ccc[nH]c4=O)no3)C2)c1,9.318%
23,CN(Cc1ccncc1)C(=O)NCc1cn(-c2ccccc2)nn1,-7.371%
24,c1cc(-c2ccc(CN3CCCC4(CCNC4)C3)s2)[nH]n1 (configuration not stated),24.12%
25,CC1COCCN1C(=O)COc1cccc(Oc2ccccn2)c1 (configuration not stated),91.48%

row,Compound,Percent Effect
1,CN1C(=O)CCN(C(=O)C2CCCCC2)c2ccccc21,-31.28%
2,CCn1cc(C(=O)NC2CCN(S(C)(=O)=O)CC2)c2ccccc21,-0.7206%
3,CCn1ccnc1C1CCN(C(=O)C(O)c2ccc(Cl)cc2)CC1 (configuration not stated),-5.147%
4,CCOc1cc(C(=O)N2CCCC(c3noc(C(C)C)n3)C2)ccn1 (configuration not stated),127.2%
5,CCc1ccc(C(=O)O)cc1S(=O)(=O)N(C)c1cccc(C#N)c1,-20.44%
6,COC(=O)CN(Cc1ccccc1C)C(=O)COCC1CC1,5.451%
7,COc1ccc(C(O)CNc2c(C#N)c(=O)n(C)c(=O)n2C)cc1 (configuration not stated),-9.845%
8,Fc1ccc(N2CCOC3(COCCN(c4ncccn4)C3)C2)cc1.O=C(O)C(F)(F)F (configuration not stated),20.84%
9,COc1ccc(N2CCCC3(C2)CN(c2ncccn2)CCO3)cc1 (configuration not stated),2.929%
10,O=C(c1ccccn1)N1CCCN(Cc2nnc(C3CC3)o2)CC1,-3.394%
11,C=C(C)Cn1ccc2cc(OC)c(F)cc2c1=O,-16.88%
12,CN(C)CC(=O)N1CCC2(CC1)Cc1ccccc1CN(C)C2=O.O=C(O)C(F)(F)F,100.6%
13,CCOC(=O)C1CCN(C(=O)c2cnn(-c3ccc(C)cc3)c2N)CC1,105.1%
14,O=C(Nc1nncs1)c1ccc(O)nc1,-7.078%
15,O=C1CCCN1Cc1ncn2c1CN(C(=O)C1CC=CC1)CCC2,99.96%
16,NC(=O)N1CCCC(C(=O)N2CCN(c3nsc4ccccc34)CC2)C1 (configuration not stated),111.8%
17,CCCNC(=O)c1ccc(S(=O)(=O)NC2(COC)CCCC2)cc1,-2.263%
18,Cc1cc(NC(=O)NCCc2ccc3c(c2)OCCO3)n(C)n1,-3.946%
19,O=S(=O)(CCC1CCCO1)NCc1ncc(-c2ccccc2)o1 (configuration not stated),-10.29%
20,COc1ccc(C(C)N(C)Cc2c(C3CC3)[nH]c3ncccc23)cc1.Cl (configuration not stated),91.7%
21,Cc1cc(C(=O)N2C[C@@H](CN(C)CCN(C)C)[C@@H](CO)C2)nc(C)n1,-17.75%
22,CC(C)n1ccnc1C1CCN(C(=O)C2COc3ccccc3O2)CC1 (configuration not stated),-5.747%
23,O=C(Cn1cccn1)N1CCC(Oc2cnccn2)CC1,4.434%
24,Cc1noc(Cl)c1CCC(=O)N1CCN(c2ncccn2)CC1,8.959%
25,COC(=O)N1CCN(CCCc2nnnn2-c2ccccc2)CC1,-41.56%

row,Compound,Percent Effect
1,COc1cc(CNCc2c(C(C)C)nn(C)c2N(C)C)ccn1,-8.861%
2,CN1CCCN(C(=O)c2cc(-c3cc[nH]n3)n3ccccc23)CC1.O=C(O)C(F)(F)F.O=C(O)C(F)(F)F,9.313%
3,COc1ccc2c(c1)[C@@H](CCNC(C)=O)CC(C)(C)O2,118.9%
4,CC1CCCCN1S(=O)(=O)NCc1cccnc1OC1CCCC1 (configuration not stated),2.179%
5,COCCN(C)C(=O)Nc1ccc(C(=O)NCCC(=O)OC)cc1,9.449%
6,Cc1ccoc1C(=O)N1CC[C@H]2[C@@H]1CCC(=O)N2c1cccnc1.O=C(O)C(F)(F)F,-7.796%
7,O=C(CC1CCCO1)N1CCCN(c2cccnn2)CC1 (configuration not stated),79.43%
8,CCS(=O)(=O)N1CC(=O)N(Cc2ccccc2OC)CC(O)C1 (configuration not stated),89.74%
9,O=C(NCc1nnc2ccccn12)N1CCOC(c2cccs2)C1 (configuration not stated),-3.405%
10,CCc1noc(C(C)N2CCC(C(=O)Nc3cnn(CC)c3)CC2)n1 (configuration not stated),11.99%
11,CCOc1cccc(C(=O)N2C[C@H]3CC[C@@H]2CN(C(=O)C2CCC2)C3)c1,-8.209%
12,CC(C)CN1CCc2[nH]cnc2C12CCN(C(=O)c1ccnn1C)CC2,-2.92%
13,Cc1cc(C)n(CC2CN(CC(=O)NC3CCOCC3)CCO2)n1 (configuration not stated),89.87%
14,COCCN(C/C=C/c1ccccc1)Cc1ccccn1,-3.939%
15,OCC1(CC2CC2)CCCN(Cc2ccc(C(F)(F)F)nc2)C1 (configuration not stated),-8.11%
16,CC(C)OCCN1CCN(C(=O)c2cc(-n3cccn3)ccn2)CC1,-9.064%
17,O=C(N1CCCC1)N1CCC(Nc2ccncn2)CC1,4.287%
18,COCCCN1CCC(NC(=O)C(C)C)CC1,12.3%
19,O=C(O)C(F)(F)F.O=C(O)C(F)(F)F.c1cnc(N2CCCC3(CCN(c4ncccn4)C3)C2)nc1 (configuration not stated),103.8%
20,CC(C)(CNc1cn[nH]c(=O)c1Cl)c1ccc2c(c1)OCCO2,14.36%
21,COc1c(CNCCNC(=O)c2ccc(C)cc2)c(C)nn1C,-13.57%
22,Cc1nn(C)c(C)c1C1CCCN1CC(=O)NCc1ccccn1 (configuration not stated),103.7%
23,CN1C[C@@H](C(=O)NC2CC2)[C@@]2(COc3ccc(F)cc3C2=O)C1,74.8%
24,CCC(C(=O)NC(C)(C)C)n1cccc(OC)c1=O (configuration not stated),-8.788%
25,CC(NC(=O)CCCc1nc(C(C)(C)C)no1)c1nnc2n1CCC2 (configuration not stated),7.07%

row,Compound,Percent Effect
1,COc1ccc(CNC(=O)c2cc3c(nc2O)CCC(C)C3)cc1 (configuration not stated),-13.47%
2,CN(C)CCN1CCCC12CCCN(Cc1ccco1)C2.O=C(O)C(F)(F)F.O=C(O)C(F)(F)F.O=C(O)C(F)(F)F (configuration not stated),-6.586%
3,CC(Cn1cccn1)NC(=O)NCc1cccnc1OC1CCCC1 (configuration not stated),11.91%
4,COCCN1CC2(CCN(Cc3ccco3)CC2)c2ccccc21,-16.07%
5,N#CC1(NC(=O)c2nccc3ccccc23)CCC2(CC1)OCCO2,0.4939%
6,CSc1ccc(OCCN2CCC(n3cncn3)CC2)cc1,98.24%
7,Cn1ccnc1CN1CCCN(C(=O)c2ccc3cc[nH]c3c2)CC1,138.1%
8,CC(C)(C)Nc1c(C2CCCN(C(=O)C3CC3)C2)nc2ccccn12.Cl (configuration not stated),97.63%
9,CC1(C)CC(N2Cc3nc(N4CCOCC4)ncc3C2=O)CC(C)(C)N1,10.47%
10,CC1c2ncc(COCC3CC3)n2CCN1C.O=C(O)C(F)(F)F (configuration not stated),-13.39%
11,O=C(Cc1ccsc1)N1Cc2nc(CN3CCCCC3)oc2C1.O=C(O)C(F)(F)F,93.12%
12,Cc1noc(CN(Cc2ccc3c(c2)OCO3)C2CCCC2)n1,3.676%
13,CC(=O)N1CCC2(CC1)CN(C)C(=O)C[C@H]2C(F)(F)F.Cl,-12.08%
14,CC(=O)N1CCC(n2nccc2-c2cnc(N3CCCC3)nc2)CC1,98.34%
15,Cc1ccc2c(c1)CN(C(=O)c1ccncc1)C(CN(C)C)CO2.Cl (configuration not stated),112.6%
16,COc1c(CNCc2ccc(C(=O)N(C)C)cc2)c(C)nn1C.Cl,-9.305%
17,Cc1nn(CC(=O)N2CCCC2Cn2cccn2)c(C)c1Cl (configuration not stated),-2.085%
18,CC(C)CC(CO)NS(=O)(=O)Cc1ccon1 (configuration not stated),92.95%
19,CN(C)c1cnnc(N2CCN(C(=O)CCC3CCCCC3)CC2)c1,3.23%
20,Cc1nnc2n1CC(CNCc1nc(-c3ccsc3)no1)CC2 (configuration not stated),-10.67%
21,Cc1nn(C)cc1-c1cc(C(F)(F)F)c2c(C)nn(CC(=O)O)c2n1,1.02%
22,CC(C)c1nc(C2CCCN2CCc2ccncc2)no1 (configuration not stated),-3.016%

# Reference: ChEMBL document CHEMBL3988442, “University of Dundee, Small-Polar-MMV Screening Library” (2021)
